Drawing on PubChem BioAssay (NCI), this text covers growth for seven compounds.

Several values for one entry are separate records, joined by “and”; a condition that tells them apart may be missing. Equal entries are not always repeated. Compounds without any hit were thinned out: in the full panel of roughly 83,000, 20% have a hit.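 A percent growth of 40 corresponds to 60% growth inhibition; 0 means no net growth; -100 means all cells died. Active threshold: below 10.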 Activity calls are given as the source filed them.

Test systems include NCI-H23 lung; NCI-H226 lung; NCI-H322M lung; HOP-62 NSCLC; NCI-H460 lung; HOP-92 NSCLC; NCI-H522 lung; A549/ATCC NSCLC; 786-0 renal; COLO 205 colon; DU-145 prostate; K-562 leukemia; MALME-3M melanoma; MDA-MB-231 breast; RXF 393 renal; SF-268 CNS; SF-295 CNS; SF-539 CNS; UACC-257 melanoma; M14 melanoma.
What all share (experiment): NCI-60 one-dose screen, 48 h (100 = growth as untreated, 0 = no growth, -100 = all killed)
Conditions in all cases: 10 µM unless noted

As to `CCN(CC)CCOc1ccc(/C(=C(\Cl)c2ccccc2)c2ccccc2)cc1`, the growth is 61.2% (inactive) and 81.6% (inactive) in the assay with NCI-H23 lung; 27.6% (inactive) and 49.4% (inactive) in the assay with NCI-H226 lung; 74.8% (inactive) with NCI-H322M lung; -40% (active) and 61.3% (inactive) with HOP-62 NSCLC; 5.92% (active) in the assay on NCI-H460 lung; 30.6% (inactive) and 83.7% (inactive) with HOP-92 NSCLC. For the same compound, the growth in the assay on NCI-H522 lung is 43.9% (inactive) and 98.7% (inactive); in the assay on A549/ATCC NSCLC, 84.8% (inactive); with 786-0 renal, -65.1% (active) and 87.8% (inactive); in the assay with COLO 205 colon, -74.8% (active) and -60.4% (active); in the assay on DU-145 prostate, 74.6% (inactive) and 103% (inactive); in the assay on K-562 leukemia, -2.92% (active) and 28% (inactive). The growth was -18.7% (active) in the assay with MALME-3M melanoma; 1.62% (active) and 26.1% (inactive) in the assay on MDA-MB-231 breast; -58.3% (active) and -26.6% (active) in the assay on RXF 393 renal; 62.8% (inactive) and 103% (inactive) in the assay on SF-268 CNS; -23.1% (active) in the assay on SF-295 CNS; -5.76% (active) and 29.9% (inactive) in the assay with SF-539 CNS. The growth with UACC-257 melanoma was -57.9% (active) and 45.8% (inactive); with M14 melanoma, -36.2% (active) and 43.3% (inactive).
On to `COc1ccc(S(=O)(=O)Nc2cc(Sc3cccc4cccnc34)c(O)c3ccccc23)cc1`, for which the growth is 23.7% (inactive) in the assay with NCI-H23 lung; 41.2% (inactive) with NCI-H226 lung; 29.9% (inactive) with NCI-H322M lung; 45.8% (inactive) in the assay on HOP-62 NSCLC; 4.45% (active) in the assay with NCI-H460 lung; 38.9% (inactive) in the assay on HOP-92 NSCLC. The growth is -39% (active) in the assay with NCI-H522 lung; 13.3% (inactive) in the assay on A549/ATCC NSCLC; 28.5% (inactive) in the assay with 786-0 renal; -60.2% (active) with COLO 205 colon; 19.5% (inactive) in the assay with DU-145 prostate; -7.46% (active) in the assay on K-562 leukemia. Further, the growth is 6.25% (active) in the assay with MALME-3M melanoma; 25% (inactive) with MDA-MB-231 breast; 18.8% (inactive) in the assay with RXF 393 renal; 11.3% (inactive) in the assay on SF-268 CNS; 22.3% (inactive) with SF-295 CNS; -6.48% (active) with SF-539 CNS. For the same compound, the growth in the assay on UACC-257 melanoma is -17% (active); with M14 melanoma it was -13.4% (active).
`Cc1ccc(-c2nc(SCC(=O)c3ccc(C#N)cc3)[nH]c(=O)c2C#N)cc1`: the growth with NCI-H23 lung is 105% (inactive); in the assay on NCI-H226 lung, 110% (inactive); with NCI-H322M lung it was 106% (inactive); in the assay with HOP-62 NSCLC, 103% (inactive); in the assay on NCI-H460 lung it was 115% (inactive); with HOP-92 NSCLC, 108% (inactive). The growth in the assay with NCI-H522 lung is 82.1% (inactive); in the assay on A549/ATCC NSCLC, 98.4% (inactive); with 786-0 renal, 96.1% (inactive); with COLO 205 colon, 88.9% (inactive); in the assay with DU-145 prostate, 102% (inactive); in the assay on K-562 leukemia, 96.3% (inactive). Further, the growth in the assay on MALME-3M melanoma was 99.2% (inactive); with MDA-MB-231 breast it was 100% (inactive); in the assay on RXF 393 renal it was 117% (inactive); in the assay on SF-268 CNS it was 96% (inactive); in the assay on SF-295 CNS, 103% (inactive); in the assay on SF-539 CNS, 92.2% (inactive). The growth in the assay on UACC-257 melanoma was 100% (inactive); in the assay on M14 melanoma, 96.7% (inactive).
As for `CONC1=Nc2cc(NC(N)=NCc3ccccc3)c(N(C)C3CCCCC3)cc2OC1`, the growth in the assay on NCI-H23 lung is 68.3% (inactive); in the assay with NCI-H226 lung, 67.3% (inactive); with NCI-H322M lung it was 87% (inactive); in the assay on HOP-62 NSCLC, 82.3% (inactive); in the assay on NCI-H460 lung it was 59.7% (inactive); in the assay on HOP-92 NSCLC it was 35.4% (inactive). The growth is 59.3% (inactive) in the assay on NCI-H522 lung; 78.7% (inactive) with A549/ATCC NSCLC; 71.2% (inactive) with 786-0 renal; -36.1% (active) with COLO 205 colon; 72.6% (inactive) in the assay with DU-145 prostate; 23.6% (inactive) with K-562 leukemia. Further, the growth was 78.6% (inactive) in the assay with MALME-3M melanoma; 25.5% (inactive) in the assay with MDA-MB-231 breast; 41.2% (inactive) with RXF 393 renal; 68.1% (inactive) with SF-268 CNS; 83.3% (inactive) with SF-295 CNS; 75.9% (inactive) in the assay on SF-539 CNS. Moreover, the growth in the assay with UACC-257 melanoma was 89.5% (inactive); in the assay on M14 melanoma, 78.1% (inactive).
Turning to `Cc1ccccc1SSc1ccccc1C`, the growth with NCI-H23 lung was 83.4% (inactive); in the assay on NCI-H226 lung, 95.6% (inactive); in the assay with NCI-H322M lung it was 98.2% (inactive); with HOP-62 NSCLC it was 96% (inactive); in the assay with NCI-H460 lung, 37.4% (inactive); in the assay on HOP-92 NSCLC, 81.2% (inactive). For the same compound, the growth with NCI-H522 lung is 60.8% (inactive); in the assay with A549/ATCC NSCLC, 98.8% (inactive); with 786-0 renal it was 105% (inactive); with COLO 205 colon, 91.4% (inactive); in the assay on DU-145 prostate it was 6.96% (active); in the assay with K-562 leukemia it was 99.1% (inactive). Besides, the growth with MALME-3M melanoma is 104% (inactive); in the assay with MDA-MB-231 breast it was 82.7% (inactive); with RXF 393 renal, 73.8% (inactive); in the assay with SF-268 CNS it was 95.2% (inactive); in the assay on SF-295 CNS, 80.3% (inactive); with SF-539 CNS, 104% (inactive). Besides, the growth was 105% (inactive) in the assay on UACC-257 melanoma and 85.2% (inactive) in the assay on M14 melanoma.
On to `O=C1/C(=C/c2cn(-c3ccccc3)nc2-c2ccccc2)SC(=S)N1c1ccccc1`, for which the growth in the assay on NCI-H23 lung was 95% (inactive); with NCI-H226 lung, 96.2% (inactive); with NCI-H322M lung, 99.2% (inactive); in the assay on HOP-62 NSCLC it was 100% (inactive); with NCI-H460 lung, 107% (inactive); in the assay with HOP-92 NSCLC, 33.6% (inactive). Moreover, the growth in the assay with NCI-H522 lung is 91.3% (inactive); in the assay on A549/ATCC NSCLC it was 105% (inactive); in the assay on 786-0 renal, 105% (inactive); with COLO 205 colon it was 117% (inactive); in the assay on DU-145 prostate it was 102% (inactive); in the assay with K-562 leukemia it was 104% (inactive). Also, the growth in the assay on MALME-3M melanoma is 94.5% (inactive); in the assay on MDA-MB-231 breast it was 89.1% (inactive); in the assay on RXF 393 renal, 107% (inactive); in the assay on SF-268 CNS it was 99.1% (inactive); in the assay on SF-295 CNS it was 97.5% (inactive); in the assay with SF-539 CNS, 94.5% (inactive). The growth in the assay with UACC-257 melanoma was 107% (inactive); with M14 melanoma it was 97.2% (inactive).
As for `C=C1CC[C@@H]2[C@](C)(COC(C)=O)[C@H](OC(C)=O)CC[C@@]2(C)[C@@H]1CC(Nc1ccc(S(=O)(=O)Nc2nccs2)cc1)C1=CCOC1=O` (stereo not given in full), the growth was 38.1% (inactive) with NCI-H23 lung; -14% (active) with NCI-H226 lung; 59.9% (inactive) in the assay on NCI-H322M lung; 120% (inactive) in the assay on HOP-62 NSCLC; 29.5% (inactive) in the assay on NCI-H460 lung; 54% (inactive) in the assay on HOP-92 NSCLC. Besides, the growth with NCI-H522 lung is -61.9% (active); in the assay on A549/ATCC NSCLC it was 43.7% (inactive); in the assay with 786-0 renal, 6.27% (active); in the assay on COLO 205 colon, -24.6% (active); with DU-145 prostate, 22.3% (inactive); in the assay with K-562 leukemia, 3.4% (active). The growth in the assay on MALME-3M melanoma is 0.4% (active); in the assay with MDA-MB-231 breast, 5.69% (active); with RXF 393 renal, -50.6% (active); in the assay with SF-268 CNS, 21.3% (inactive); in the assay on SF-295 CNS it was 73% (inactive); in the assay with SF-539 CNS it was -67.1% (active). The growth in the assay with UACC-257 melanoma was 22.4% (inactive); in the assay with M14 melanoma, 8.12% (active).
